High-throughput results deposited in PubChem BioAssay by National Center for Advancing Translational Sciences (NCATS).
PI5P4Ka inh – qHTS for Inhibitors of phosphatidylinositol 5-phosphate 4-kinase (PI5P4K). AID 652105, 2013. Phosphatidylinositol 5-phosphate 4-kinase type-2 alpha (Homo sapiens), P48426. hit rate 1.2% among 330,000. PI5P4Kalpha enzyme, ADP-Glo luminescence, 60 min; active compounds read low. max response, %; active means max response of -50% or lower; inconclusive means between -30% and -50%; inactive means -30% or higher; further: value at the top dose of about 77 µM; on the % scale 0 is the no-effect control and ±100 the full control effect
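PI5P4Kalpha ADP-Glo assay; 5 microM ATP final; 60 min RT reaction; HEPES pH 7.4/EGTA/CHAPS, 5% DMSO; controls lacking substrate or enzyme; luminescent end-point.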
HP1b binding inh – HTS for Inhibitors of HP1-beta Chromodomain Interactions with Methylated Histone Tails; AID 540317, 2011; Chromobox protein homolog 1 (Homo sapiens), P83916; Potency, µM (highest dose often 114 µM), without a hit: top-dose activity change, negative = inhibition, hits mostly inhibitors; hit rate 0.56% among 390,000; AlphaScreen HP1-beta / biotin-H3K9me3 peptide binding; further: potency means the concentration at half of the fitted maximal effect; nearly all actives have a fitted effect of over 70% in size
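HP1-beta protein (50 nM final) preincubated 30 min at room temperature with biotinylated H3(1-18)K9me3 peptide (50 nM) in PBS pH 7.4, 0.01% Tween-20, then compound added for 30 min. AlphaScreen streptavidin donor/nickel chelate acceptor beads (10 ug/mL final), 30 min dark, luminescence read.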
BAZ2B block – qHTS Assay for Inhibitors of BAZ2B | hit rate 4.4% among 360,000 | AlphaScreen BAZ2B-H3K14Ac peptide displacement | Bromodomain adjacent to zinc finger domain protein 2B (Homo sapiens), Q9UIF8 | Potency, µM (highest dose often 114 µM), for inactives: at the highest dose activity change, negative = inhibition, most hits filed as inhibitors; further: potency means the concentration at half of the fitted maximal effect; on the % scale 0 is the no-effect control and ±100 the full control effect; nearly all actives have a fitted effect of over 60% in size
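AlphaScreen luminescence quantifies BAZ2B engagement of H3K14Ac peptide; the protein and biotinylated peptide are both at 50 nM final, buffer PBS pH 7.4 with 0.01% Tween-20, all steps at room temperature.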
PLK1 PBD inh – qHTS for Inhibitors of PLK1-PDB (polo-like kinase 1 - polo-box domain): Primary Screen; Serine/threonine-protein kinase PLK1 (Homo sapiens), P53350; Plk1 PBD binding of FITC phosphopeptide, fluorescence polarization; Potency, µM, inactives show max response, negative = inhibition, hits mostly inhibitors; hit rate 2.8% among 360,000; AID 720504, 2013; further: potency means the concentration at half of the fitted maximal effect; series mostly up to about 57 µM; on the % scale 0 is the no-effect control and ±100 the full control effect; nearly all actives have a fitted effect of over 65% in size
Target sequence (P53350 whole entry, looked up, the tested form may be a part): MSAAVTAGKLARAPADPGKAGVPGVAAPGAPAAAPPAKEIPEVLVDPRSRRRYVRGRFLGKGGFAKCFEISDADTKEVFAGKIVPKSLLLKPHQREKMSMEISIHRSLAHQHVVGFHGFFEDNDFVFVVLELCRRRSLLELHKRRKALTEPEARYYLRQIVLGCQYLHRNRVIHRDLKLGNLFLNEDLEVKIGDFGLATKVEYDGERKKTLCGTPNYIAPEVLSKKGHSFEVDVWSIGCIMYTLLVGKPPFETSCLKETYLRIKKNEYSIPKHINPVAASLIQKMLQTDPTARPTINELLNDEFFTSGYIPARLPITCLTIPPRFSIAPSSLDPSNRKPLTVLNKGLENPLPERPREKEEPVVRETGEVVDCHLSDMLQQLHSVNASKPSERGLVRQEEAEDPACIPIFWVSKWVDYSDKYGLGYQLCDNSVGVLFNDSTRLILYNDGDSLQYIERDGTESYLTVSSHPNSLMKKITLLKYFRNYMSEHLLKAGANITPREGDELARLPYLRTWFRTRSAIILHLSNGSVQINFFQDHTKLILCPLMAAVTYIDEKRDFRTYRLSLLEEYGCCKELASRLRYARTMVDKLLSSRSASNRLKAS
G9a block – qHTS Assay for Inhibitors of Histone Lysine Methyltransferase G9a. Histone-lysine N-methyltransferase EHMT2 (Homo sapiens), Q96KQ7. hit rate 8.8% among 350,000. G9a H3K9 monomethylation, AlphaScreen, 2 h. Potency, µM (titrated, usually from 102 µM), for the others: at the top dose activity, negative = inhibition, actives largely listed as inhibitors; further: potency means the concentration at half of the fitted maximal effect; on the % scale 0 is the no-effect control and ±100 the full control effect; nearly all actives have a fitted effect of over 75% in size
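Enzyme 20 nM + cpd, 15 min RT; add b-H3K9 pep 500 nM / SAM 20 uM; 2 h RT; anti-H3K9me1 Ab 0.5 ug/mL + SA donor / anti-rabbit acceptor beads 20 ug/mL each, 10 min; AlphaScreen read.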
JMJD2A Tudor inh – qHTS Assay for Inhibitors of JMJD2A-Tudor Domain; Lysine-specific demethylase 4A (Homo sapiens), O75164; AlphaScreen JMJD2A-Tudor / H3K4me3 peptide binding; Potency, µM (highest dose often 114 µM), for inactives: at the top dose activity change, negative = inhibition, most hits filed as inhibitors; hit rate 4.4% among 390,000; further: potency means the concentration at half of the fitted maximal effect; on the % scale 0 is the no-effect control and ±100 the full control effect; nearly all actives have a fitted effect of over 50% in size
The depositor's hits bear a star; ? = inconclusive; · = no result shown; [ ] = dose if it differs, or a comment. Most compounds without a hit are left out; they make up all but 12% or so of the library. Unless noted, the call rests on the fitted dose curve; in most records, active means well fitted curve in the direction sought with a large enough effect; inconclusive means small, poorly fitted or top-dose-only effect, or another doubt; inactive means no such curve, though single readings can be large; an effect the other way counts as inactive or inconclusive.

SMILES | PI5P4Ka inh | HP1b binding inh | BAZ2B block | PLK1 PBD inh | G9a block | JMJD2A Tudor inh
CCN1CCN(c2nc(NCCO)c3ccccc3n2)CC1 | 6.7 | 22.7% | -11.4% | -6.7% | 39.8µM* | -12.0%
C#CC(c1ccccc1)(c1ccccc1)n1ccnc1 | 2.6 | · | · | 1.8% | · | ·
COCCNC(=O)CN1CCN(C(c2ccccc2)c2ccccc2)CC1 | · | ? | ? | -9.7% | 14.1µM* | 8.91µM*
COc1ccc(N2CCN(C(=O)c3cn(C)c4ccc(S(=O)(=O)N(C)C5CCCCC5)cc4c3=O)CC2)cc1 | · | 14.6% | · | · | ? | -15.0%
O=[N+]([O-])c1cccc(CNc2ccc3c(c2)CCC3)c1 | -1.9 | 39.8µM* | 20µM* | 0.2% | 12.6µM* | 1.41µM*
Nc1nnc(-c2ccc(Cl)c(Cl)c2)s1 | 1.7 | 19.7% | -13.7% | -6.4% | 44.7µM* | -5.1%
O=c1c2cc(NC(=S)N3CCCCCC3)ccc2nc2n1CCCCC2 | 0.8 | 34.1% | -12.1% | -11.1% | 0.1% | -5.6%
COC(=O)/C=C1/SC(=NC(=O)c2ccc(F)cc2)NC1=O | 0.0 | 14.7% | -12.5% | -20.0% | ? | -12.1%
Cc1ccc(-c2nnc3ccc(SCC(=O)c4ccccc4)nn23)cc1 | · | 9.4%[57 µM] | · | · | · | -5.4%[57.1 µM]
COCC#Cc1ccc2c(c1)O[C@@H](CN(C)C(=O)Nc1ccc(OC)cc1)[C@H](C)CN([C@H](C)CO)S2(=O)=O | 1.0 | · | · | -0.9% | · | ·
O=C(NCCCc1ccccn1)C1CCC(=O)N(Cc2cccc(F)c2)C1 (stereo not given) | -8.9 | 7.1%[57 µM] | -3.4% | -12.9% | 61.8% | -15.8%
O=C(c1ccccc1)N1CCN(CCc2ccccn2)CC1 | 0.6 | 46.6% | 3.0% | 0.5% | 20.8% | -13.4%
O=C(OCC1CCCO1)c1ccc2c(c1)N(Cc1cccc(Cl)c1)C(=O)c1ccccc1S2(=O)=O (stereo not given) | · | 18.0% | -1.9% | · | -4.2%[59 µM] | -6.2%
COc1cc(NS(=O)(=O)c2ccc(NS(=O)(=O)c3ccccc3)cc2)nc(OC)n1 | -10.8 | 12.3% | ? | -6.6% | 56.2µM* | -14.9%
CCOC(=O)C1=C(CN2CCCCC2)NC(=O)NC1c1ccc(OC)cc1 (stereo not given) | · | 1.5% | -9.5% | · | -22.0%[59 µM] | -5.0%
COc1ccc(C2CC(c3cccs3)=NN2C(=O)CSc2nc(=O)n3cc(C)ccc3n2)cc1 (stereo not given) | -6.0 | 20.3% | -28.3% | -1.2% | ? | -15.8%
O=C(O)C(=O)/C(=C\c1cccc(Cl)c1)c1ccc2ccccc2n1 | -6.8 | 29.0% | 79.4µM* | -21.0% | 22.4µM* | ?
CC(=O)Nc1cccc(NC(=O)Cc2cccs2)c1 | ? | 19.6% | ? | -12.2% | 79.4µM* | -24.7%
CN(c1ccccc1)S(=O)(=O)c1cccc(NC(=O)C2=NNC(=O)CC2)c1 | -3.2 | 10.3%[57 µM] | · | -10.0% | · | -2.1%
COc1ccc(CCNC(=O)CSc2ccc(NC(C)=O)cc2)cc1OC | -2.6 | 12.7% | -0.2% | 13.4µM* | 3.9% | -17.2%
O=C1c2cccc(NCCCNCCO)c2C(=O)c2cccc(NCCCNCCO)c21 | -0.4 | ? | · | 2.4% | · | 50.1µM*
COc1ccc(CNC(=O)C[C@H]2C[C@H](C(=O)N3CCCCC3)[C@@]3(CCc4ccccc4)c4[nH]c5cc(-c6ccco6)ccc5c4CCN3C2=O)cc1OC | ? | -6.1% | · | 23.8µM* | · | ?
Cc1ccc2nc(SCC(=O)NCc3ccco3)c(C)cc2c1 | -13.6 | 10.3% | -38.3% | -15.1% | 0.5% | -28.5%
CC1CCCC(NC(=O)CCS(=O)(=O)c2ccc3c(c2)NC(=O)CS3)C1C (stereo not given) | -7.2 | 10.2% | -12.2% | 29.9µM* | 56.7% | ?
Brc1ccc2c(c1)C(c1cccs1)=NNC(c1cccnc1)=N2 | 0.0 | 20.2% | 4.1% | -5.1% | 11.6% | -25.4%
